Active and inactive are the calls of the source. Entries that show only a call come without a potency. Calls come from the whole dose curve; as a rule, active = well fitted activation curve with a large enough effect; inconclusive = small, poorly fitted or top-dose-only effect; inactive = no such curve, though single readings can be large or run the other way.
Potency is the fitted concentration of half-maximal effect.

This assay is described as follows: Confirmatory qHTS for Identification of Small Molecule Activators of Huntingtin-Antisense Promoter Activity. Particulars: HEK293 HTT-AS promoter firefly luciferase reporter, 24 h; series mostly up to 57.5 µM. The method in brief:
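2,500 luciferase reporter HEK293 cells/well; 24 h culture; cpds up to 57.5 uM final, PTC124 50 uM ctrl; 24 h, 37C; Dual-Glo FLuc reagent, 10 min RT; lum. Norm.: vehicle 0%, zero RLU -100%.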
(In general: Quantitative high-throughput screening tests each substance at several concentrations.)
For `CCCSCCCNC(=O)c1cc2n(n1)CCCN(Cc1ccc(C)cc1)C2=O`, the Potency entry is “inactive”.
The value for `Cc1oc(-c2cccc(Cl)c2)nc1CN1CCC(C(=O)NCCCN2CCN(c3ccc(F)cc3)CC2)CC1` was “inactive”; that for `COc1cc(Br)c(C2CC(=O)Nc3cc4c(cc32)OCCO4)cc1OC` (centres undefined) was “inactive”; that for `O=C(Nc1ccc(Br)cc1)c1cc(S(=O)(=O)NC2CCCC2)ccc1F` was “inactive”.
In the case of `COc1ccc(-c2nc(CSCC(=O)N3CCN(c4cc(Cl)ccc4C)CC3)c(C)o2)cc1`, the Potency result is “inactive”.
In the case of `O=C1CSC2(C(=O)N(Cc3cccc(C(F)(F)F)c3)c3ccccc32)N1c1ccc(F)c(F)c1` (centres undefined), the Potency result was “inactive”.
On to `CCN(C(=O)c1cc2c(s1)-c1ccccc1OC2)c1cccc(C(F)(F)F)c1`, for which the Potency result was “inactive”.
The same measure for `CC(C)Oc1ccc(C(=O)N(Cc2ccco2)c2ccccn2)cc1`: 2690 nM (active); for `CCc1nc2ccc(C(=O)NCCc3ccc(OC)cc3OC)cc2nc1CC`: “inactive”.
On to `CCOc1ccccc1CNC(=O)c1cc2c(=O)n(Cc3ccccc3)ccc2nc1C`, for which the Potency entry is “inactive”.
Take `CC(=O)c1c(C)oc2ccc(N(C(=O)c3ccncc3)S(=O)(=O)c3ccc(F)cc3C)cc12`: the Potency result is “inactive”.
In the case of `COc1ccc(-c2cccc(NS(=O)(=O)c3cc(C)c(OC)c(C)c3C)c2)nn1`, the Potency result was “inactive”.
Regarding `COc1cc(NC(=O)c2cc3c(s2)-c2ccccc2OC3)cc(OC)c1OC`, the Potency result was “inactive”.
As for `COc1ccc(CCNC(=O)c2c(C)nn(-c3ccc(F)cc3)c2-n2cccc2)cc1OC`, the Potency entry was “inactive”.
`Cc1oc(-c2ccc(C(=O)NCc3ccccc3F)cc2)nc1COc1ccccc1`: the Potency result was “inactive”.
Regarding `COc1ccc(CN2CCc3c(c(=O)n4ncc(C(=O)N5CCN(c6ccccc6OC)CC5)c4n3C)C2)cc1`, the Potency result was “inactive”.
With `Cc1ccc2onc(CC(=O)Nc3cccc(C(F)(F)F)c3)c2c1`, the Potency entry was “inactive”.
The same measure for `COCCN1C(=O)c2[nH]nc(-c3ccccc3O)c2C1c1ccc(OCc2ccccc2)c(OC)c1` (centres undefined): “inactive”; for `Cc1ccccc1OCc1ccc(-c2nc(C#N)c(NCc3cccnc3)o2)o1`: “inactive”; for `COc1ccccc1C1CC(=O)NC(C)=C1C(=O)OC1CCCCCC1` (centres undefined): “inactive”.
For the compound `COc1ccc(S(=O)(=O)NCCc2cc3ccc(C)c(C)c3[nH]c2=O)cc1`, the Potency result is “inactive”.
The same measure for `CCCCOc1ccc(CNC(=O)Cc2ccc(NC(=O)N3CCSc4ncccc43)cc2)cc1`: “inactive”.
Turning to `COc1ccc(OC)c(-c2nnc3ccc(-c4ccc(OC)c(O[C@@H]5CCOC5)c4)nn23)c1`, the Potency entry was “inactive”.
The same measure for `COc1ccc(NC(=O)CSc2nc(-c3cccs3)cc(C(F)(F)F)n2)cc1OC`: “inactive”; for `Cc1ccc(-c2cc(N)n(Cc3cccc(Cl)c3)n2)cc1`: “inactive”; for `O=C(Nc1ccc(Oc2ccccc2)cc1)C1CCN(S(=O)(=O)c2ccccc2)CC1`: “inactive”.
The value for `CCOc1ccccc1CNC(=O)C(CC)n1nc(C)c2c(C)n(-c3ccccc3)nc2c1=O` (centres undefined) was “inactive”.
The same measure for `COc1ccccc1C(=O)Oc1c(Sc2ccccc2)c(C)nn1C(C)(C)C`: “inactive”.
For the compound `COc1ccc(-c2nc3sc(CCNS(=O)(=O)c4ccccc4)c(C)n3n2)cc1`, the Potency result was “inactive”.
The same measure for `CCOC(=O)c1cc(-c2ccccc2)n(CCCC(=O)Nc2ccc(CC)cc2)c1C`: “inactive”; for `CSc1ccc(CCNc2ncnc3onc(C)c23)cc1`: “inactive”.
The same measure for `Cc1ccc(C)c(NC(=O)CSc2nnc(-c3cc4occc4n3C)n2-c2ccccc2C)c1`: “inactive”; for `CCCCN1CC(c2nc3ccccc3n2CCCCOc2ccc(C)c(C)c2)CC1=O` (centres undefined): “inactive”.
The value for `CCOc1ccc(S(=O)(=O)N(C(=O)c2ccncc2)c2ccc3oc(C)c(C(=O)OC)c3c2)cc1` was “inactive”; that for `CC=C1NC(=O)[C@H]2CSSCCC=C[C@H](CC(=O)N[C@H](C(C)C)C(=O)N2)OC(=O)[C@H](C(C)C)NC1=O` was “inactive”; that for `CCn1c(=O)sc2cc(NS(=O)(=O)c3ccc(F)c(C)c3)ccc21` was “inactive”.
As for `CCN1c2ccccc2-c2nc(SCC(=O)Nc3cc(F)ccc3F)ncc2S1(=O)=O`, the Potency result is “inactive”.
As to `CCOc1ccc(NC(=O)c2ccc(F)c(S(=O)(=O)N(CC)Cc3ccccc3)c2)cc1`, the Potency result is “inactive”.
The value for `COc1cccc(N2CCN(C(=O)c3cccc(-n4c(C)nc5cccnc54)c3)CC2)c1` was “inactive”.

These data come from PubChem BioAssay AID1508622 (National Center for Advancing Translational Sciences (NCATS), 2021).
